# Source: PubChem BioAssay (NCATS)
# Results filed as inconclusive are left out. Unmarked numbers belong to inactive results. Active and inactive are the calls of the source. Calls follow the shape of the dose curve; as a rule, active = well fitted curve in the direction sought with a large enough effect; inconclusive = small, poorly fitted or top-dose-only effect, or another doubt; inactive = no such curve, though single readings can be large; an effect the other way counts as inactive or inconclusive.
# Biological target: Rap guanine nucleotide exchange factor 4 (Homo sapiens) (UniProt Q8WZA2)
# Test: Confirmatory qHTS for antagonist of cAMP-regulated guanine nucleotide exchange factor 4 (EPAC2) (AID 1645885); also: % is scaled to controls: 0 for no effect and ±100 for the full control effect; nearly all actives have a fitted effect of over 25% in size
# Conditions: EPAC2 Rap1B-BODIPY-GDP exchange fluorescence, biochemical; series mostly up to 114 µM; activity change, negative = inhibition: at the top concentration
# Chain of Rap guanine nucleotide exchange factor 4 (Homo sapiens) (Q8WZA2 whole entry, looked up): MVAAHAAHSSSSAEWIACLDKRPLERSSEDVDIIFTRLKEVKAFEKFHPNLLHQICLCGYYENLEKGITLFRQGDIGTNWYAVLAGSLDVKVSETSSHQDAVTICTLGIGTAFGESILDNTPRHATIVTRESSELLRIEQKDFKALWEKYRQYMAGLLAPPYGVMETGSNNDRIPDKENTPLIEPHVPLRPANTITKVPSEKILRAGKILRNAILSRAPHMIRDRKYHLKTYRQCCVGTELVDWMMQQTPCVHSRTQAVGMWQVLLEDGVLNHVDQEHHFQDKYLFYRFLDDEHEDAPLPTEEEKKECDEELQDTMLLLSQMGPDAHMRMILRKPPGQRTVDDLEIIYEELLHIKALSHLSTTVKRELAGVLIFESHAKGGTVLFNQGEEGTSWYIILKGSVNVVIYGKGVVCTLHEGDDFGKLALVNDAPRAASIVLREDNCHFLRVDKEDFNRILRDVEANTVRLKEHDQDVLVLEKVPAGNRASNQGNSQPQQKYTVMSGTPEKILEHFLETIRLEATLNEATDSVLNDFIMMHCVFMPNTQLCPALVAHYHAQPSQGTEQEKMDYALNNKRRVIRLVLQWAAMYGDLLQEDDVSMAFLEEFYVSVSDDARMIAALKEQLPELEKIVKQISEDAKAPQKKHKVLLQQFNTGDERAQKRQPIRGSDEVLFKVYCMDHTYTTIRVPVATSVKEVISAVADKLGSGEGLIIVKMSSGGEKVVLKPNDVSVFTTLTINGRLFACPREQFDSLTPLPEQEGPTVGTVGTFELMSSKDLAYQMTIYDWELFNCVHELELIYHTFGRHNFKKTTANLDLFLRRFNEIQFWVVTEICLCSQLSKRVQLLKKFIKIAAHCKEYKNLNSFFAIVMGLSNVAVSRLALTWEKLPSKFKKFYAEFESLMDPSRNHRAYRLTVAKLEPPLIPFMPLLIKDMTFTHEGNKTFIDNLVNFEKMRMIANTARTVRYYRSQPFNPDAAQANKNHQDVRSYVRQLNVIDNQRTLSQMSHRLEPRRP
row,SMILES,"activity change, negative = inhibition"
1,COc1ccc(N2C(=O)c3ccccc3C2=O)cc1,-13.5%
2,CC(=O)NC(c1cc(Cl)c2ccccc2c1O)C(C)C (stereo not given),-39.3% [at 12.7 µM]
3,CC(=O)NS(=O)(=O)c1ccc(NC(=O)c2cc(-c3ccc(C)c(C)c3)nc3ccccc23)cc1,-11.1% [at 12.7 µM]
4,O=C(CCc1ccccc1)Nc1ccc(S(=O)(=O)Nc2nccs2)cc1,1.51% [at 12.7 µM]
5,O=C(CSc1nc2ccccc2n1CCc1ccccc1)c1ccc(O)c(O)c1,-1.95%
6,CCC(=O)NC(c1cc(Cl)c2ccccc2c1O)C(C)C (stereo not given),48.3%

# Biological target: Rap guanine nucleotide exchange factor 3 (Homo sapiens) (UniProt O95398)
# Test: Counterscreen qHTS for antagonist of cAMP-regulated guanine nucleotide exchange factor 3 (EPAC1) (AID 1645888);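 also: fluorescence loss as bound BODIPY-GDP is released from Rap1B; % of control where 0% means no effect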
# Conditions: Rap1B-BODIPY-GDP nucleotide exchange, fluorescence; series mostly up to 30.8 µM; activity change, negative = inhibition: at the top concentration
# How it was run: (§1)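 Rap1B–BODIPY-GDP (250 nM) with 50 uM GDP; compounds pin-transferred to 9.74 nM–152 uM final (activator) or from 7.32 nM upwards (inhibitor). Fluorescence Ex/Em 480/540 nm read at 5 and 30 min, then after adding cAMP or buffer, at room temperature.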
# Chain of Rap guanine nucleotide exchange factor 3 (Homo sapiens) (O95398 whole entry, looked up): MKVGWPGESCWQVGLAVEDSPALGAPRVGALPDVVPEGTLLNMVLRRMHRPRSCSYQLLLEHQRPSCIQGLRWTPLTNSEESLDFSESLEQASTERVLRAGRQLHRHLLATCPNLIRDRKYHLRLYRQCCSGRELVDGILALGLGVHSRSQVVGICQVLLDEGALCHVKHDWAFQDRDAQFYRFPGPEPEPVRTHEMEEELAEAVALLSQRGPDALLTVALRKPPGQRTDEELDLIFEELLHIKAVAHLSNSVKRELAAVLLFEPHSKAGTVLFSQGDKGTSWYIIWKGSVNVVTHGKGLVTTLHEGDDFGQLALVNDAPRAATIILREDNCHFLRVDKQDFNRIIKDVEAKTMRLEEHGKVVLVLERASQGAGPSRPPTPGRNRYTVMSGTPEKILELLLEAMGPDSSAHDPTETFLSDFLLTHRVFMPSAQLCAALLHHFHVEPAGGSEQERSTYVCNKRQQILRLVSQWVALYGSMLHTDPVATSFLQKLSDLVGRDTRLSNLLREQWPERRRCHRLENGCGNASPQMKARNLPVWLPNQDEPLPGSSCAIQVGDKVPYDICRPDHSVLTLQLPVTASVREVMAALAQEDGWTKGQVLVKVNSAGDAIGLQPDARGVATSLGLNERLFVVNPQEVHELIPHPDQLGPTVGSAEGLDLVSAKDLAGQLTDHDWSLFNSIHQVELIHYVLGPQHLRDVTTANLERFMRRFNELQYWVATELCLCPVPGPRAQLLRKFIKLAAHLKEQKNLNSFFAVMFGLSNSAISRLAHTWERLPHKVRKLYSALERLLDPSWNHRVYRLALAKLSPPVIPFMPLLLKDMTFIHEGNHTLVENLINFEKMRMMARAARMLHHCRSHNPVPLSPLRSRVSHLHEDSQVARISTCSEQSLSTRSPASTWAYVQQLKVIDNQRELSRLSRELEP
row,SMILES,"activity change, negative = inhibition"
1,COc1ccc(N2C(=O)c3ccccc3C2=O)cc1,-1.17% [at 154 µM]
2,CC(=O)NC(c1ccco1)c1cc(Cl)c2ccccc2c1O (stereo not given),-13.5%
3,CC(=O)NC(c1cc(Cl)c2ccccc2c1O)C(C)C (stereo not given),2.64%
4,CC(=O)c1ccc(N2CCN(S(=O)(=O)c3ccc4c(c3)C(Cl)(Cl)C(=O)N4)CC2)cc1,20.1% [at 154 µM]
5,CC(=O)NS(=O)(=O)c1ccc(NC(=O)c2cc(-c3ccc(C)c(C)c3)nc3ccccc23)cc1,-1.74%
6,O=C(CSc1nc2ccccc2n1CCc1ccccc1)c1ccc(O)c(O)c1,1.89% [at 154 µM]
7,CCC(=O)NC(c1cc(Cl)c2ccccc2c1O)C(C)C (stereo not given),-3.29% [at 154 µM]
8,CCC(=O)NC(c1cccs1)c1cc(Cl)c2cccnc2c1O (stereo not given),-16.6% [at 154 µM]

# Biological target: Rap guanine nucleotide exchange factor 3 (Homo sapiens) (UniProt O95398)
# Test: Counterscreen qHTS for agonist of cAMP-regulated guanine nucleotide exchange factor 3 (EPAC1) (AID 1645889); also: % of control where 0% means no effect; nearly all actives have a fitted effect of over 40% in size
# Conditions: EPAC1 Rap1B-BODIPY-GDP exchange, fluorescence; series mostly up to 154 µM; activation: at the top concentration
# How it was run: as §1
row,SMILES,activation
1,COc1ccc(N2C(=O)c3ccccc3C2=O)cc1,10%
2,CC(=O)NC(c1cc(Cl)c2ccccc2c1O)C(C)C (stereo not given),8.27% [at 30.8 µM]
3,O=C(CCc1ccccc1)Nc1ccc(S(=O)(=O)Nc2nccs2)cc1,9.8% [at 30.8 µM]
4,O=C(CSc1nc2ccccc2n1CCc1ccccc1)c1ccc(O)c(O)c1,-7.97%
5,CCC(=O)NC(c1cc(Cl)c2ccccc2c1O)C(C)C (stereo not given),23.8%
6,CCC(=O)NC(c1cccs1)c1cc(Cl)c2cccnc2c1O (stereo not given),-4.16%

# Biological target: Glutathione peroxidase 1 (Homo sapiens) (UniProt P07203)
# Test: Primary qHTS Assay for Inhibitors of Recombinant Selenoprotein Glutathione Peroxidase 1 (GPX1) (AID 1845191); also: nearly all actives have a fitted effect of over 65% in size; as to activity, negative = inhibition: % is scaled to controls: 0 for no effect and ±100 for the full control effect
# Conditions: recombinant GPX1, GR-coupled NADPH fluorescence, 15 min; series mostly up to 48.8 µM; activity, negative = inhibition: at the top concentration
# How it was run: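 GR-coupled readout: NADPH consumption tracked by fluorescence, ex 340/em 450 nm, at t=0 and after 15 min at RT. Final mix 10 nM GPX1, 1 mM GSH, 0.5 mM CHP, 0.5 mM NADPH, 100 nM GR, 0.01% BSA, following 30 min enzyme–compound preincubation.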
# Chain of Glutathione peroxidase 1 (Homo sapiens) (P07203 whole entry, looked up): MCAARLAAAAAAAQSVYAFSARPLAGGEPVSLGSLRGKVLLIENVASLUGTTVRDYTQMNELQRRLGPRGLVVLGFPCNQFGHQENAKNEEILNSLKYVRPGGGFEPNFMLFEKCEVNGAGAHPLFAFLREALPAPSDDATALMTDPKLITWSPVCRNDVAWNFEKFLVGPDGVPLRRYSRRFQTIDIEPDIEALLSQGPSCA
SMILES,"activity, negative = inhibition [%]",outcome
COC(=N)c1nc2ccc3ncnc(Nc4ccc(F)cc4Br)c3c2s1,2.07,
O=C1CCCC2=C1C(c1ccccc1I)N=C(Nc1nc3ccccc3o1)N2 (stereo not given),-6.15,
Cc1noc(CN(C)c2ncnc3ccc(-c4ccc5c(c4)OCO5)cc23)n1,-12.7,
Nc1ccc(-c2ccnc(NCCCNC(=O)c3c(Cl)cccc3Cl)n2)cc1,-6.78,
CC(C)(C)n1nc(Cc2cccc([N+](=O)[O-])c2)c2c(N)ncnc21,,inactive
Cc1ccc(NS(=O)(=O)c2ccc3c(c2)CCC(=O)N3)cc1C,-2.98,
[2H]C([2H])(Nc1nc(-c2ccccc2C([2H])(C([2H])([2H])[2H])C([2H])([2H])[2H])ncc1C)c1ccc(-n2ccnn2)cc1,4.27,
Cc1ccc(NS(=O)(=O)c2cc3c(cc2N[C@H](C)CO)NC(=O)CC3)cc1C,-5.84,
CC(=O)Nc1sc2c(c1-c1ccc(N3CCN(C)CC3)cc1)CCNC2,-17.1,
CC(C)(C)n1nc(Cc2cccc3ccccc23)c2c(N)ncnc21,-19.3,
